The values below come from PubChem BioAssay.

The test system of assay [1] is Human papillomavirus type 1a protein E7 (residues 44-93). The assay is described as follows: HPV1a E7 fragment binders on microarrays, primary screen, biochemical, small-molecule microarray, residues 44-93, 635 nm fluorescence (AID 1108).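 Further: E7 fragment applied at 1 µg/mL in TBST for 1 h at 4 C; score combines spot fluorescence with its signal to noise ratio.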 As to conditions: small-molecule microarray binding, fluorescence 635 nm; higher = more signal.
Assay [2] is described as follows: modulators of HCV replicon luciferase signal, primary screen, HCV replication inhibitor project, Huh7 cells, luciferase reporter (AID 1109).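 Further: huh7 hepatoma cells harbouring a luciferase neomycin HCV replicon reporter; luciferase luminescence as measure of HCV replicon replication; test concentration not given here.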 The note with it: 48 h, higher = more signal. For orientation: In antiviral work, replicon cells carry a viral genome segment that copies itself.
The target of assay [3] is Left-right determination factor 2 (Homo sapiens) (UniProt O00292). The assay is described as follows: LEFTY2 binders on small-molecule microarrays, primary screen, biochemical, small-molecule microarray, 635 nm fluorescence scan (AID 1110). The note with it: LEFTY2 binding, higher = more signal.
Sequence of Left-right determination factor 2 (Homo sapiens) (O00292 whole entry, looked up): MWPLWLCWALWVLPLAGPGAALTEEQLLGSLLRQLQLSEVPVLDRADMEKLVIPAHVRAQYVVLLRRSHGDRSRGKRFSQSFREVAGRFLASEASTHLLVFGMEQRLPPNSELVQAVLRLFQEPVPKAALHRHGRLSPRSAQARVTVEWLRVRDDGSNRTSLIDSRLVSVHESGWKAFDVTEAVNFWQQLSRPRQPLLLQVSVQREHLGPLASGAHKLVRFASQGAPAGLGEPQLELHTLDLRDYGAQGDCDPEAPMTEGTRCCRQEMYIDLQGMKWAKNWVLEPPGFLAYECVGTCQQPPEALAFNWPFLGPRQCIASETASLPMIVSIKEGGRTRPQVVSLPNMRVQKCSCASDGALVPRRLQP
Assay [4] has as its target Calmodulin-1 (Homo sapiens) (UniProt P0DP23). Kind of assay: CALM1 binders on microarrays, EGTA buffer, profiling panel, biochemical, small-molecule microarray, Cy5-labelled CALM1 (AID 1111).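 Further: labelled calmodulin applied in Tris saline Tween buffer holding calcium plus EGTA and DTT.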 As to conditions: Cy5-CALM1 binding fluorescence, higher = more signal.
For assay [5] the target is unchanged. Kind of assay: calcium-bound CALM1 binders on microarrays, profiling panel, artefact control for SMM control-protein annotation, biochemical, small-molecule microarray, Cy5-labelled CALM1, plus calcium (AID 1112).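 Further: score merges spot fluorescence with signal to noise from triplicate slides.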 The note with it: Cy5-CALM1 binding fluorescence, higher = more signal.
Assay [6] in a line: small-molecule microarray binders of probe aWnt5a, primary screen, biochemical, biotinylated probe, 635/667 nm fluorescence (AID 1113).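 Further: score merges 667 nm fluorescence intensity with signal-to-noise per printed feature.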 The note with it: higher = more signal.
Assay [7] in a line: small-molecule microarray binders of probe aShh, primary screen, biochemical, biotinylated probe, 635/667 nm fluorescence (AID 1114).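 Further: probe is biotin-labelled aShh protein from a stem cell growth factor screen; measures binding of labelled protein to compounds printed on the slide; score merges feature fluorescence at 667 nm with signal-to-noise.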 As to conditions: higher = more signal.
The nature of assay [8]: small-molecule microarray binders of probe aNog, primary screen, biochemical, biotinylated probe, 635/667 nm fluorescence (AID 1115).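 Further: probe is biotinylated aNog protein used at 0.15 µg/mL for 1 h at 4 C; z-score combines 667 nm fluorescence of each spot with its signal to noise.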 As to conditions: higher = more signal.
For assay [9], the target named is Torsin-1A-interacting protein 1 (Homo sapiens) (UniProt Q5JTV8). The assay is described as follows: LAP1 binders from COS7 cell lysate, primary screen, small-molecule microarray, 635/667 nm fluorescence (AID 1116). As to conditions: COS7-hLAP1 lysate binding, 635 nm fluorescence, higher = more signal.
Sequence of Torsin-1A-interacting protein 1 (Homo sapiens) (Q5JTV8 whole entry, looked up): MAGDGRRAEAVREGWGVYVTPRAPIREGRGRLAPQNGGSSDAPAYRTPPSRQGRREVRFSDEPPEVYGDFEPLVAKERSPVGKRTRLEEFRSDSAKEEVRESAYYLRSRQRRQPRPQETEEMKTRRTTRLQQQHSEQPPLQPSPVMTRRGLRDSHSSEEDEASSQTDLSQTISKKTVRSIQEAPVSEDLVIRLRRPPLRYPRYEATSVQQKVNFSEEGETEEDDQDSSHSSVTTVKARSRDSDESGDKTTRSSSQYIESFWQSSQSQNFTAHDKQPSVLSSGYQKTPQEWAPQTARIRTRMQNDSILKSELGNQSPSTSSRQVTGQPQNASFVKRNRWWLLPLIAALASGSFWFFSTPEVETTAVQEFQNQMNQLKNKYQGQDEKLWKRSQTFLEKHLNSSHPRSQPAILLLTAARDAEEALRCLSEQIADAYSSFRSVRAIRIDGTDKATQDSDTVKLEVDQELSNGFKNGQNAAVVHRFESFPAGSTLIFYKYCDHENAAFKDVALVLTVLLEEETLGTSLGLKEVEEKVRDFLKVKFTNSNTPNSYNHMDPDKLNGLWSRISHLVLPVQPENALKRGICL
Assay [10] has as its target Alpha-bungarotoxin (Bungarus multicinctus) (UniProt P60615). The assay is described as follows: alpha-bungarotoxin binders on microarray, profiling panel, artefact control for SMM control protein annotation, biochemical, small-molecule microarray, Alexa647 label, 635/667 nm fluorescence (AID 1117). As to conditions: alpha-BTX-A647 binding fluorescence, higher = more signal.

Sequence of Alpha-bungarotoxin (Bungarus multicinctus) (P60615 whole entry, looked up): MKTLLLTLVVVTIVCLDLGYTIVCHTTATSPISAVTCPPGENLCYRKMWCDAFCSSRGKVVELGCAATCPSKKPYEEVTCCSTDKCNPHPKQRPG

With `CC(C)OC(=O)CC(=O)CC(O)c1cccc([N+](=O)[O-])c1` (stereo not given), the composite z-score in assay [1] came out at 1.31; in [3], 0.117; in assay [4], 0.834; in assay [5], 0.17; in assay [6], 0.264; in [7], 0.418. Besides, the figures for the composite z-score in [8], in [9] and in assay [10] were -0.138, 1.24 and 0.288, respectively. For the same compound, in [2], the z-score was -1.6.

Consider `[N-]=[N+]=Nc1ccccc1C[C@@]1(C(=O)NCc2ccccc2)N=C(c2ccc(OCCCO)cc2)O[C@@H]1c1ccccc1N=[N+]=[N-]`, for which the composite z-score in assay [1] is -0.334; in assay [3], -0.0656; in assay [4], 1.69; in [5], 0.683; in assay [6], 0.33; in assay [7], 0.171. Moreover, the composite z-score in assay [8] was found to be 1.18; in assay [9], 1.19; in assay [10], 1.97. Also, the z-score in [2] was -3.01.

For the compound `O=C1NC(=O)C2C1C=CC(C(O)c1ccc([N+](=O)[O-])cc1)N2Nc1ccccn1` (stereo not given), the composite z-score is -0.382 in [1]; 0.33 in assay [3]; 0.259 in assay [4]; -0.746 in assay [5]; -0.102 in assay [6]; -0.138 in assay [7]. The values for the composite z-score in assay [8], in [9] and in [10] were 0.0193, 0.45 and -0.011, respectively. For the same compound, the z-score in assay [2] was 0.403.

In the case of `CC(C)(C)N1CC=CC23O[C@@H]4/C=C\CCCOC(=O)C4[C@H]2C(=O)N(CCCO)[C@@H]3C1=O` (stereo not given in full), the composite z-score in assay [1] was -0.751; in [3], 0.178; in assay [4] it was -0.71; in [5], -0.275; in assay [6] it was -0.172; in assay [7], -0.0192. Moreover, the composite z-score in assay [8] was 0.185; in assay [9] it was -1.37; in assay [10], -1.62. The compound also came in with a z-score in assay [2] of 0.0578.

As to `C[N+](C)(C)CCCC[C@@H]1NC(=O)[C@@H]2C[C@H](C(=O)NCc3ccc(F)cc3)[C@H](c3ccc(O)cc3)N2C1=O`, the composite z-score in assay [1] is 0.132; in assay [3] it was -0.392; in assay [4], -0.1; in assay [5] it was 0.0305; in [6] it was -0.178; in [7], -0.381. In addition, the composite z-score in [8] was -0.28; in assay [9] it was 2.44; in assay [10] it was 1.24. Besides, in [2], the z-score is -0.0213.

For `CCCC[C@H]1C[C@@H]1[C@@H]1N(C(C)=O)[C@H](c2cccc(OC)c2)CC12CC2`, the composite z-score in assay [1] was -0.223; in [3] it was -0.305; in [4] it was 1.03; in assay [5], 0.878; in assay [6], -0.0276; in assay [7], 0.0278. For the same compound, the composite z-score in [8] was -0.643; in [9], 0.632; in assay [10] it was 0.154. In addition, in assay [2], the z-score was -0.103.

`COCCCNC(=O)[C@@]1(CCC(=O)OC(C)(C)C)COC(c2ccc(OCCCO)cc2)=N1`: the composite z-score in [1] is 1.48; in assay [3], -0.148; in [4], -0.664; in assay [5], -0.0486; in assay [6], -0.124; in assay [7], -0.0169. For the same compound, the composite z-score was -0.603 in assay [8], 2.01 in [9] and 0.778 in assay [10]. In addition, in assay [2], the z-score was -1.11.

In the case of `C=CC[C@]1(C(=O)NCC(O)CO)COC(c2ccc(OCCCO)cc2)=N1` (stereo not given in full), the composite z-score is -0.683 in assay [1]; -0.531 in assay [3]; -0.189 in [4]; 0.202 in [5]; 0.0618 in assay [6]; 1.01 in assay [7]. Further, the composite z-score was -0.21 in [8], 1.53 in assay [9] and -1.21 in assay [10]. The same compound returned a z-score in assay [2] of 0.412.

With `COCCOC(=O)N1C(=O)[C@@]2(c3cc(C#CCC(C(=O)OC)C(=O)OC)ccc31)[C@H](C(=O)Nc1nc3ccccc3s1)[C@H]1C(=O)O[C@H](c3ccccc3)[C@H](c3ccccc3)N1[C@@H]2c1ccc(OCCO)cc1`, the composite z-score is 0.783 in assay [1]; 1.21 in [3]; 1.34 in [4]; -0.21 in assay [5]; 0.0377 in assay [6]; 0.0043 in [7]. Moreover, the composite z-score in assay [8] is -0.0242; in assay [9], 1.38; in [10], 0.752. Further, in assay [2], the z-score was -2.03.

`C=CCC(OC(C)=O)[C@@H]1[C@@H](N(Cc2cc3ccccc3o2)C(=O)Cc2ccc(OC)cc2)c2cc(OCCCO)ccc2N1C(=O)c1ccc2ccccc2n1` (stereo not given in full): the composite z-score in assay [1] was -0.329; in assay [3] it was 0.0809; in assay [4], -0.154; in assay [5] it was -0.292; in assay [6], 0.0573; in [7], -0.0362. Also, the composite z-score in [8] was -0.0381; in assay [9], 0.461; in assay [10], 1.08. Besides, in assay [2], the z-score was -0.814.

For `C=C(CCCC)C(=O)CC[C@H](OC(=O)c1ccccc1-c1ccccc1C(=O)O)c1ccc(OCCO)cc1`, the composite z-score in [1] is 1.34; in assay [3], 0.849; in [4], 0.945; in assay [5], -0.898; in assay [6], -0.119; in assay [7] it was -0.154. The results for the composite z-score in assay [8], in assay [9] and in assay [10] were -0.495, 0.479 and 1.02, respectively. The z-score in assay [2] was -2.05.

As to `Cc1ccc(S[C@]2(C(=O)NC(C)C)CC(=O)N(C3CCCCC3)[C@@H]2c2ccc(CO)cc2I)cc1`, the composite z-score in assay [1] was 1.44; in [3], -0.0068; in assay [4], 0.679; in assay [5] it was -0.558; in [6], -0.0721; in assay [7] it was -0.0035. Also, the composite z-score in assay [8] is 0.313; in assay [9] it was 0.208; in assay [10], 1.52. Further, in assay [2], the z-score is -2.93.

With `NC(=O)N1C(=O)C2C(C1=O)C1C=C(CCCO)C2C(c2ccc(CN3CCCC3)cc2)N1Cc1sc2ccccc2c1Cl` (stereo not given), the composite z-score in [1] is 0.53; in assay [3], -0.292; in assay [4] it was 0.302; in assay [5], 0.424; in assay [6] it was -0.0735; in assay [7] it was -0.0146. For the same compound, the figures for the composite z-score in assay [8], in [9] and in [10] were -0.342, -0.218 and 0.187, respectively. In addition, in [2], the z-score was -2.9.
